Measured values: PubChem BioAssay AID686979 (National Center for Advancing Translational Sciences (NCATS), 2013)
Out of some 420,000 compounds screened, about 50,000 (12%) were called active. Another 26% or so got no clear call; they are omitted. This is one part of a sample in which actives are shown more often than they occur. Calls come from the whole dose curve; as a rule, active = well fitted inhibition curve with a large enough effect; inconclusive = small, poorly fitted or top-dose-only effect; inactive = flat fitted curve, though single readings scatter.

Assay: qHTS for Inhibitors of human tyrosyl-DNA phosphodiesterase 1 (TDP1): qHTS in cells in presence of CPT; note: nearly all actives have a fitted effect of over 55% in size
Settings: chicken DT40 Tdp1-/-;hTDP1 cells + 20 nM CPT, ATP luminescence, 48 h; series mostly up to 46.2 µM; activity change, negative = growth inhibition: at the top concentration
Method in brief: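 Cell growth measured by CellTiter-Glo luminescence after a minimum 48 h, 37 C compound exposure with 20 nM CPT in Tdp1-knockout DT40 cells stably expressing hTDP1, seeded 400/well; qHTS titration format.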
% is set by controls: 0 for no effect and ±100 for the full control effect; potency is the fitted concentration of half-maximal effect.

Row | Structure (SMILES) | activity change, negative = growth inhibition | Potency
1 | COc1ccc(C(CNC(=O)COc2ccccc2OC)N2CCCCC2)cc1 (stereo not given) | -14.9% (inactive) | 
2 | COc1cccc(/C=C2\Sc3ccc(C(=O)NCC4CCCO4)cc3N(C)C2=O)c1 (stereo not given) |  | 18.4 µM (active)
3 | CN(c1ccc(OCC(=O)O)cc1)S(=O)(=O)c1ccc2ccccc2c1 | -4.79% (inactive) | 
4 | CC(C)(C)NC(=O)C(=O)NCc1ccncc1 | 36.2% (inactive) | 
5 | COC(=O)/C(=C1\Oc2ccc(C(C)(C)C)cc2S1)C(F)(F)F | -18.1% (inactive) | 
6 | Cc1ccc(NC(=O)CN(C)C(=O)Cn2nnc(-c3ccccc3)n2)cc1 | 12.9% (inactive) | 
7 | CCOc1ccc(N(C)Cc2cc(=O)oc3ccc(OC)cc23)cc1 | -25.6% (inactive) | 
8 | Cc1cc(C)n(-c2ccc(NC(=O)C3CCCCN3C(=O)c3cccs3)cc2)n1 (stereo not given) | -10.8% (inactive) | 
9 | O=C(COc1ccc(S(=O)(=O)N2CCCC2)cc1[N+](=O)[O-])N1CCCCC1 | -18.7% (inactive) | 
10 | CC(O)c1ccc(OCCN(C)c2ccccn2)cc1 (stereo not given) | 4.7% (inactive) | 
11 | CCC(Oc1ccccc1)C(=O)OCC(=O)Nc1c(C)nn(-c2ccccc2)c1C (stereo not given) | 5.19% (inactive) | 
12 | CC(=O)c1cccc(NC(=O)CSc2nc3c(c(=O)[nH]2)CCC3)c1 | -22% (inactive) | 
13 | O=C(Nc1cccc(F)c1)N1CC2(CCN(C(=O)c3cnccn3)CC2)C1 | 1.43% (inactive) | 
14 | COc1ccc(C(C)=O)cc1COc1ccc(Cl)c(C)c1 |  | 10.3 µM (active)
15 | CCC(C(=O)NC1CCCCC1)N(C(=O)c1snc(C(N)=O)c1N)c1ccc(OC)cc1OC (stereo not given) | -28.2% (inactive) | 
16 | COc1ccc(S(=O)(=O)NCC(c2ccc(N(C)C)cc2)N2CCc3ccccc32)cc1OC (stereo not given) | -11.8% (inactive) | 
17 | COc1ccccc1Cn1c(CO)nc2ccccc21 | -7.97% (inactive) | 
18 | N#CCCC(C#N)(c1cccnc1)N1CCOCC1 (stereo not given) | 2.23% (inactive) | 
19 | C[C@H](NC(=O)OC(C)(C)C)c1nnc(SCC(N)=O)o1 | 1.58% (inactive) | 
20 | NS(=O)(=O)c1ccc(NC(=S)NNC(=O)c2cccs2)cc1 | -1.2% (inactive) | 
21 | Cc1nc(COc2cccc(Cl)c2)sc1C(=O)/C=C/N(C)C | -0.0849% (inactive) | 
22 | CC(C)N(Cc1ccccc1)C(=S)Nc1ccc(OC(F)F)cc1 | -3.09% (inactive) | 
23 | COc1ccc2cc(S(=O)(=O)Nc3ccccn3)ccc2c1 | 2.24% (inactive) | 
24 | Cc1cc(C)c(NC(=O)CSc2nc3ccncc3[nH]2)c(C)c1 | -28.9% (inactive) | 

Row | Structure (SMILES) | activity change, negative = growth inhibition | Potency
25 | CCOCCCNC(=O)C(NC(=O)CNC(=O)c1ccccc1)c1ccc(OC)cc1 (stereo not given) | 19.8% (inactive) | 
26 | CC(C)Cn1cnc2c1c(=O)n(CC(O)c1ccccc1)c(=O)n2CC(C)C (stereo not given) | -27.6% (inactive) | 
27 | CCOC(=O)c1cccc(NC(=O)CCOc2ccccc2)c1 | 10.4% (inactive) | 
28 | CC(C)CC[n+]1ccn(C2=C([O-])c3ccccc3C(=O)/C2=N\S(=O)(=O)c2ccccc2)c1 |  | 11.6 µM (active)
29 | COc1ccc(N2CCN(c3cc(C)nc4nncn34)CC2)cc1 |  | 13 µM (active)
30 | OCC1CCCN(c2nc3cc4c(cc3cc2CNCc2cccs2)OCO4)C1 (stereo not given) | 3.65% [at 9.04 µM] (inactive) | 
31 | O=C(NC1CCCCC1)C1CC(=O)N(CCc2ccccc2)C1 (stereo not given) | -5.56% (inactive) | 
32 | O=C(NNC(=O)C1CCCC1)c1ccc(F)cc1 | -1.66% (inactive) | 
33 | COc1ccccc1NC(=O)C1CCCN(c2cc(C)nc3ncnn23)C1 (stereo not given) | -28.8% (inactive) | 
34 | COc1ccc(N(CC(=O)Nc2ccc(F)c(F)c2)S(=O)(=O)c2c(C)[nH]c(=O)[nH]c2=O)cc1 | 2.44% (inactive) | 
35 | Cc1nnc(SCC(=O)NC(=O)NC2CCCC2)n1N | -4.7% (inactive) | 
36 | COC(=O)c1ccc(NC(=O)c2cc(Cl)ccc2OC)cc1 | -24.8% (inactive) | 
37 | O=C1C(=O)N(CCCN2CCOCC2)C(c2ccc([N+](=O)[O-])cc2)/C1=C(\O)c1ccc2c(c1)OCCO2 (stereo not given) | -2.39% (inactive) | 
38 | CCCCC[C@@H]1C=C(C(=O)OCC)[C@H](c2ccccc2)N1S(=O)(=O)c1ccc(C)cc1 |  | 14.6 µM (active)
39 | O=[N+]([O-])c1cc2ccccc2nc1-c1ccccc1 | -16% (inactive) | 
40 | CCOc1ccc(N(CC)C(=O)c2cc3c(=O)oc4ccccc4c3s2)cc1 | -22.2% (inactive) | 
41 | CCN1C(=O)c2ccccc2Sc2ccc(NC(=O)Cc3ccc(OC)cc3)cc21 |  | inactive
42 | NS(=O)(=O)c1ccccc1NC(=O)c1c(O)c2ccccc2[nH]c1=O | -1.4% (inactive) | 
43 | Cc1ccc(C(=O)Oc2coc(CSc3nnc(NC(=O)c4cccs4)s3)cc2=O)cc1C | -13.4% (inactive) | 
44 | N#Cc1c(C(F)(F)F)cc(-c2cccs2)nc1N1CCCCC1 | -14.9% (inactive) | 
45 | CSc1ccccc1NC(=O)CCS(=O)(=O)c1nc(-c2cccs2)cc(C(F)(F)F)n1 |  | 10.3 µM (active)
46 | Cc1c(C(=O)NCCN2C(=O)S/C(=C\c3cccs3)C2=O)cccc1[N+](=O)[O-] | -19.9% (inactive) | 
47 | CCn1c(C)c(C)c2cc(C(=O)NCCc3cc(OC)ccc3OC)ccc21 |  | 20.6 µM (active)
48 | C/C(=N\NC(=O)Cc1ccc(Br)cc1)c1cccnc1 | -24.7% (inactive) | 

Row | Structure (SMILES) | activity change, negative = growth inhibition | Potency
49 | Cc1cc(S(=O)(=O)N2CCOCC2)ccc1OCC(=O)Nc1cccc(C(F)(F)F)c1 | -10.3% (inactive) | 
50 | O=C(C1CCCO1)N1CCN(S(=O)(=O)c2ccc(Br)cc2)CC1 (stereo not given) | -5.03% (inactive) | 
51 | Cc1ccc(CN2CCNC(=O)C2CC(=O)NCc2csc(C(C)C)n2)cc1 (stereo not given) | -14.1% (inactive) | 
52 | COCCCNC(=O)[C@H]1N2C(=O)c3ccccc3C2SC1(C)C (stereo not given in full) | 7.26% (inactive) | 
53 | CC1(C)CC(=O)C=C(c2ccc(Cl)c(C(F)(F)F)c2)C1 | -27.7% (inactive) | 
54 | CN(CC(=O)Nc1c(Cl)cccc1Cl)C(=O)CNC(=O)C1CCCCC1 | -1.71% (inactive) | 
55 | C[C@H](CO)N1C[C@H](C)[C@@H](CN(C)C(=O)c2cccc(F)c2)Oc2cc(-c3cncnc3)ccc2S1(=O)=O | -23.7% (inactive) | 
56 | O=c1[nH]c(N2CCOCC2)nc2ccccc12 | -13% (inactive) | 
57 | NC(=O)c1ccc(NC(=O)COC(=O)c2c3c(nc4ccccc24)/C(=C\c2ccc4c(c2)OCO4)CCC3)cc1 |  | 11.6 µM (active)
58 | O=C(CCCCn1c(=O)[nH]c2ccccc2c1=O)NCc1ccc2c(c1)OCO2 | -19.6% (inactive) | 
59 | CN(Cc1cccs1)C(=O)Cc1c[nH]c2ccccc12 | -21.4% (inactive) | 
60 | CCC(C)C(CO)NC(=O)/C=C/[C@H]1O[C@@H](n2cnc3c(NC(=O)c4ccccc4)ncnc32)[C@H](O)[C@@H]1O (stereo not given in full) | 3.57% (inactive) | 
61 | Cc1cc2c(cc1C)[n+](C)cn2CC(O)COCC1CC=CCC1 (stereo not given) |  | 8.2 µM (active)
62 | C/C(COc1ccccc1)=N\NC(=O)c1nnn(-c2nonc2N)c1-c1ccc(C)cc1 | -13.7% (inactive) | 
63 | CC(C)=CCCC1(C)C=Cc2c(ccc3c2[nH]c2cc(O)c(C)cc23)O1 (stereo not given) |  | 16.4 µM (active)
64 | O=C1c2cccnc2C(=O)N1Cc1cccs1 | 12.8% (inactive) | 
65 | CCCOc1ccc(C2c3c(-c4ccccc4O)n[nH]c3C(=O)N2Cc2cccnc2)cc1 (stereo not given) |  | 23.1 µM (active)
66 | O=C(COc1ccccc1)Nc1ccc(F)cc1 | -2.03% (inactive) | 
67 | COc1ccc(Sc2nc(-c3ccccc3)ncc2OC)cc1 | -28.6% (inactive) | 
68 | CC(C)(C)NC(=O)NC(=O)COC(=O)Cc1ccc(Cl)cc1Cl | 0.66% (inactive) | 
69 | Cc1ccc(-c2csc(NNC(=O)c3ccccc3)n2)cc1 |  | 4.11 µM (active)
70 | CCCNc1ncnc2sc(C)c(C)c12 |  | 16.4 µM (active)
71 | Cc1cc(C)c2c(c1)cc(C)c1nnc(SCC(=O)Nc3cc(C)on3)n12 |  | 8.2 µM (active)
72 | C=CCNC(=O)COC(=O)CNC(=O)c1cc(Cl)cc([N+](=O)[O-])c1 | -4.44% (inactive) | 

Row | Structure (SMILES) | activity change, negative = growth inhibition | Potency
73 | COc1cc(NC(=O)CN2CCN(S(=O)(=O)c3ccc(Br)cc3)CC2)cc(OC)c1 | -4.27% (inactive) | 
74 | CCC(=O)OCCNc1nc(-c2ccccc2)nc2ccccc12 | -7.36% (inactive) | 
75 | COc1ccccc1CNC(=O)C(=O)NCC(c1ccco1)S(=O)(=O)c1ccc(F)cc1 (stereo not given) |  | 20.6 µM (active)
76 | Cc1ccc(S(=O)(=O)C2(S(=O)(=O)c3ccc(C)cc3)CCCC2)cc1 |  | 7.31 µM (active)
77 | CC(=O)O[C@]1(C(C)=O)CC[C@H]2[C@@H]3CCC4=CC(=O)CC[C@]4(C)[C@@]3(F)[C@@H](O)C[C@@]21C | -16.5% (inactive) | 
78 | O=c1c(NCc2cccs2)nccn1-c1ccccc1 | -5.85% (inactive) | 
79 | CC(C)(C)c1cc(P(=O)(c2ccccc2)c2ccccc2)ccc1O | -13.8% (inactive) | 
80 | O=C(Cc1ccc([N+](=O)[O-])cc1)NCCc1ccc2c(c1)OCO2 | -24.6% (inactive) | 
81 | O=C(Nc1ccc2c(c1)[C@@H]1C[C@@H](CC(=O)N3CCCCC3)O[C@@H](CO)[C@@H]1O2)NC1CCCCC1 | -8.78% (inactive) | 
82 | O=C(NCc1ccco1)c1ccc([N+](=O)[O-])cc1Cl | 3.37% (inactive) | 
83 | Nc1cccc(S(=O)(=O)Nc2ccc(SC(F)F)cc2)c1 | -8.22% (inactive) | 
84 | O=C(Cn1c(=O)n(Cc2ccco2)c(=O)c2ccccc21)NCC1CCCO1 (stereo not given) | -6.65% (inactive) | 
85 | CC(OC(=O)CNC(=O)c1cccc(F)c1)C(=O)NC1CCCCC1C (stereo not given) | -0.171% (inactive) | 
86 | COc1ccc(CCNC(=O)COC(=O)C2CCCCC2)cc1 | -9% (inactive) | 
87 | Nc1ccccc1Sc1ccc(C(F)(F)F)cc1[N+](=O)[O-] | -16.5% (inactive) | 
88 | CC(C)N(C(=O)Cn1cc(S(=O)(=O)CC(=O)N2CCOCC2)c2ccccc21)C(C)C | -12.8% (inactive) | 
89 | Cc1cccc(NC(=S)NCc2ccc3[nH]c4c(c3c2)CCCC4)c1 |  | 23.1 µM (active)
90 | CSc1nc(-c2ccccc2Cl)nc2c1Cc1c(CO)cnc(C)c1O2 |  | 14.6 µM (active)
91 | O=C(C[C@H]1C(=O)N(c2ccc(F)c(F)c2)C[C@@H]1Cc1ccccc1)Nc1ccccc1 |  | 11.2 µM (active)
92 | Cc1ccc2[nH]c(=O)c(CC(=O)O)c(-c3ccccc3)c2c1 | -0.318% (inactive) | 
93 | Cc1cc(C)cc(NC(=O)C2CCCN(S(=O)(=O)c3ccc4[nH]c(=O)ccc4c3)C2)c1 (stereo not given) | -16.4% (inactive) | 
94 | COc1ccccc1OCCNC(=O)c1cc([N+](=O)[O-])cc([N+](=O)[O-])c1 | 2.49% (inactive) | 
95 | CC(=O)N/N=C/c1cc2c(cc1[N+](=O)[O-])OCO2 | 17.1% (inactive) | 
